We go through 40 compounds from PubChem BioAssay (Tox21).

Where “and” joins values, the source holds several entries; their conditions need not be identical. Equal values may be shown once. Results filed as inconclusive are left out. Unmarked numbers belong to inactive results. Calls of active or inactive are those of the source. Calls come from the whole dose curve; as a rule, active = well fitted cell-killing curve with a large enough effect in the repeat runs; inconclusive = weak or mixed curves, or effect the other way; inactive = no such curve, though single readings can be large or run the other way.
% is set by controls: 0 for no effect and ±100 for the full control effect; potency is the fitted concentration of half-maximal effect.

This assay in a line: qHTS assay to identify small molecule agonists of the farnesoid-X-receptor (FXR) signaling pathway - cell viability counter screen (AID 743218). Note: nearly all actives have a fitted effect of over 45% in size. Conditions: FXR-bla HEK293T viability, CellTiter-Glo luminescence, 16 h; series mostly up to 62.6 µM; viability change, negative = cytotoxic: at the top concentration. From the text:
U.S. Tox21 Program National Center for Advancing Translational Sciences [NCATS] NIH Chemical Genomics Center [NCGC] U.S. Environmental Protection Agency [EPA] National Institutes of Environmental Health Sciences [NIEHS] National Toxicology Program [NTP] U.S. Food and Drug Administration [FDA] Tox21 Assay Overview: The farnesoid-X-receptor (FXR), a nuclear hormone receptor, is highly expressed in liver, intestine, kidney and adrenal cortex. Natural ligands of FXR are the bile acids (Cholic acid, Chenodeoxy cholic acid etc). FXR is an important regulator of diverse metabolic pathways, including the bile acid homeostasis, lipid and glucose metabolisms. FXR regulates the expression of target genes by binding either as a monomer or as a heterodimer with the retinoid X receptor (RXR). Numerous studies have reported that FXR exerts protective function during cholestasis, diabetes, liver regeneration, and cancer. To identify compounds that activate FXR signaling, GeneBLAzer FXR-UAS-bla HEK 293T cell line (Invitrogen, Carlsbad, CA) containing a beta-lactamase reporter gene under the control of a UAS response element was used to screen the Tox21 10K compound library. The cytotoxicity of the Tox21 compound library against the FXR-bla cell line was tested in parallel by measuring the cell viability using CellTiter-Glo assay in the same wells.
Tox21 Assay Protocol Summary: FXR-bla cells were dispensed at 5000 cells/5uL/well in 1536-well black wall/clear bottom plates using a Multidrop Combi (Thermo Fisher Scientific, Waltham, MA) dispenser. After the assay plates were incubated at 37 C and 5% CO2 for 5 h, 23 nL of compounds dissolved in DMSO, positive controls or DMSO only was transferred to the assay plate by a Pintool station (Kalypsys, San Diego, CA). The assay plates were incubated at 37C for 16 h. After 1 uL of LiveBLAzerTM B/G FRET substrate was added using a Bioraptr Flying Reagent Dispenser (FRD) workstation (Beckman Coulter, Indianapolis, IN), the plates were incubated at room temperature for 2 h, and fluorescence intensity was measured by an Envision plate reader (PerkinElmer, Shelton, CT). For cell viability readout that measures cytotoxicity, 4uL/well of CellTiter-Glo reagent was added into the assay plates using a Bioraptr FRD. After 30 min incubation at room temperature, the luminescence intensity in the plates was measured using a ViewLux plate reader (PerkinElmer).
As for `CCn1cc[n+](C)c1` (tested in a mixture with another compound), the “viability change, negative = cytotoxic” value is -10.9%.
On to `COc1ccc(Cc2nccc3cc(OC)c(OC)cc23)cc1OC`, for which the “viability change, negative = cytotoxic” value is 10.3%.
Same read-out and setting: the figure for `O=C(CCCCl)c1ccc(F)cc1` is 21.8%; for `COC(=O)C(C)N(C(=O)c1ccco1)c1c(C)cccc1C` (stereo not given) it is -8.68%; for `CCN(CC)CCN1C(=O)CN=C(c2ccccc2F)c2cc(Cl)ccc21` it is 2.96%.
Same read-out and setting: in the case of `ClC1=C(Cl)[C@]2(Cl)[C@@H]3[C@H]4C[C@H]([C@@H]5O[C@H]45)[C@@H]3[C@@]1(Cl)C2(Cl)Cl` it was 2.88%; in that of `[C-]1=CC=CC1.[Cl][Zr+2][Cl].c1cc[cH-]c1`, 4.61% [at 81.1 µM]; in that of `CC#C[C@]1(O)CC[C@H]2[C@@H]3C[C@H](C)C4=CC(=O)CC[C@]4(C)[C@H]3CC[C@@]21C`, 0.33%.
Regarding `Cc1ccc([N+](=O)[O-])[c]2c1[O][Hg]2`, the Potency is 2.37 µM (active).
With `O=C(O)CCCCCCNC1c2ccccc2CCc2ccccc21`, the “viability change, negative = cytotoxic” value is 3.4%.
On the same count and under the same terms, in the case of `CNC(C)(C)Cc1ccccc1` it was 6.21%.
On to `O=S1OCC2C(CO1)C1(Cl)C(Cl)=C(Cl)C2(Cl)C1(Cl)Cl` (stereo not given), for which the Potency is 38.9 µM (active).
In the case of `CCNS(=O)(=O)C(F)(F)C(F)(F)C(F)(F)C(F)(F)C(F)(F)C(F)(F)C(F)(F)C(F)(F)F`, the “viability change, negative = cytotoxic” value was -21.5%.
Turning to `CCC[CH2][Sn]([CH2]CCC)([O]C(C)=O)[O]C(C)=O`, the Potency is 11.1 µM (active).
Same read-out and setting: in the case of `CN(C)C(=S)SSC(=S)N(C)C` it was 121 nM (active) and 30.9 nM (active) and 841 nM (active).
For the compound `CCCCn1cc[n+](C)c1` (tested in a mixture with another compound), the “viability change, negative = cytotoxic” value was -14.3%.
Still for that read-out and setting: in the case of `CCCCN(CCCC)C(=S)[S-].CCCCN(CCCC)C(=S)[S-].[Ni+2]` it was 16.1%; in that of `CC(C)(C)c1ccc(OP(=O)(Oc2ccccc2)Oc2ccccc2)cc1`, -20.9% [at 81.1 µM]; in that of `CC(C)C(Br)C(=O)NC(N)=O` (stereo not given), 23.8%.
On the same count and under the same terms, the figure for `CC(=O)[O-].CC(=O)[O-].[Co+2]` is 20.6%; for `C#CCO` it is 7.37%; for `O=C(O)[C@H](O)[C@@H](O)C(=O)O` it is 3.13%.
On the same count and under the same terms, the figure for `c1ccc2c(c1)cc1ccc3cccc4ccc2c1c34` is -3.49% [at 81.1 µM].
In the case of `CCC(C)Nc1c([N+](=O)[O-])cc(C(C)(C)C)cc1[N+](=O)[O-]` (stereo not given), the “viability change, negative = cytotoxic” value was 25.3%.
For the compound `CCN1CCC2(CC1)COc1cc3c(cc12)N(C(=O)c1ccc(-c2ccc(-c4nnc(C)o4)cc2C)cc1)CC3`, the Potency is 14.3 µM (active).
For `CC(=O)[O-].CC(=O)[O-].O.O.O.[Pb+2]`, the “viability change, negative = cytotoxic” value was -19.7%.
Still for that read-out and setting: in the case of `Cc1nn(-c2cc(NS(C)(=O)=O)c(Cl)cc2Cl)c(=O)n1C(F)F` it was 17%.
Still for that read-out and setting: the figure for `Brc1cccc(-c2ccccc2)c1` is 5.43% [at 81.1 µM]; for `O.O.O.O.O.O.O=S(=O)([O-])[O-].[Ni+2]` it is 2.59%.
Regarding `CCC[CH2][Sn]([CH2]CCC)([CH2]CCC)[O][Sn]([CH2]CCC)([CH2]CCC)[CH2]CCC`, the Potency was 0.479 µM (active).
Regarding `c1cc[n+]2c(c1)-c1cccc[n+]1CC2`, the “viability change, negative = cytotoxic” value is 7.47%.
Consider `CC(C)C(Nc1ccc(C(F)(F)F)cc1Cl)C(=O)OC(C#N)c1cccc(Oc2ccccc2)c1` (stereo not given), for which the “viability change, negative = cytotoxic” value is 21% [at 81.1 µM].
Take `CSSC`: the “viability change, negative = cytotoxic” value is -22.3% [at 81.1 µM].
On the same count and under the same terms, in the case of `CC1CCCC1` it was -11.9%; in that of `FC(F)C(F)(F)OCC(Cn1cncn1)c1ccc(Cl)cc1Cl` (stereo not given), 28.6%.
Turning to `CN1C(=O)[C@@H](NC(=O)c2cc3ccccc3[nH]2)N=C(c2ccccc2)c2ccccc21`, the “viability change, negative = cytotoxic” value is -2.99%.
On the same count and under the same terms, in the case of `N#Cc1ccc(N(CC(N)=O)CC(F)(F)F)cc1C(F)(F)F` it was 7.94%; in that of `CCOC(=O)CCN(SN(C)C(=O)Oc1cccc2c1OC(C)(C)C2)C(C)C`, 13.2%; in that of `C1=CCC=C1`, -20.4%.
For the compound `CNC(=O)O/N=C(\C)C(C)S(C)(=O)=O` (stereo not given), the “viability change, negative = cytotoxic” value is 0.994% [at 765 µM].
